Test results: PubChem BioAssay (EPA / NIEHS)
Inconclusive results are not listed. The source made the active and inactive calls. How the source made its calls, unless noted: active means hit-call score of the fitted dose curve at least 0.9, where 1 is the maximum; inactive means score below 0.9.

Assays:
[1] = CCTE_Harrill_HTTr_CellCount_MCF7: CCTE's Cell Proliferation Assessment for the High-Throughput Transcriptomics (HTTr) Platform, Harrill Lab (AID 2284012; active means hit-call score of the fitted dose curve at least 0.9, where 1 is the maximum;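 further: count of Hoechst-stained nuclei per well by high-content imaging in MCF-7 cells; cells exposed to compound for six hours; intended direction is loss of nuclei count meaning fewer cells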)
How it was run: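 Nuclei counting (Hoechst, high content imaging) in MCF-7 after a 6 h treatment at eight concentrations. Activity fitted bidirectionally, DMSO as negative control.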

[2] = CCTE_Shafer_MEA_acute_burst_number: CCTE's Neural Acute Assay for Single-Electrode Bursts, Shafer Lab (AID 2284013)
How it was run: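 Rat cortical cultures, DIV 13/15; 40 min baseline, then 40 min with compound 0.03-40 uM, 37 C. Spikes: 300-5000 Hz band-pass, threshold 8x rms noise. Readout = % change in single-electrode bursts vs baseline, loss-of-signal fit.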

[3] = CCTE_Shafer_MEA_acute_burst_duration_mean: CCTE's Neural Acute Assay for Mean Burst Duration, Shafer Lab (AID 2284014);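 further: hits are decreases in mean burst duration relative to DMSO controls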
How it was run: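 Primary rat cortical neurons on 16-electrode MEA wells, treated on DIV 13 or 15 with compound (0.03-40 uM; ≥3 wells each). 40-min baseline and 40-min exposure recordings at 37 C; percent change in mean burst duration per well versus DMSO.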

[4] = CCTE_Shafer_MEA_acute_per_burst_spike_number_mean: CCTE's Neural Acute Assay for Average Number of Spikes Per Burst, Shafer Lab (AID 2284015);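 further: hits are decreases in mean spikes per burst versus baseline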
How it was run: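 Read-out: percent change in mean spikes per burst, each well's post-exposure 40-min recording versus its own 40-min baseline. Rat cortical cultures, DIV 13 or 15, compounds 0.03-40 uM; DMSO is negative control, loss-of-signal fitting.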

[5] = CCTE_Shafer_MEA_acute_interburst_interval_mean: CCTE's Neural Acute Assay for Mean Interburst Interval, Shafer Lab (AID 2284016);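 further: percent change of mean interburst interval versus each well's own pre-dose baseline; curves fitted for decrease in interburst interval relative to DMSO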
How it was run: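 Rat cortical cultures, DIV 13/15; 20 min equilibration, 40 min baseline, compound 0.03-40 uM, 40 min re-recording, 37 C. Spikes detected at 8x rms noise (300-5000 Hz band-pass). Endpoint: % change in interburst interval, fitted in loss direction vs DMSO.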

[6] = CCTE_Shafer_MEA_acute_burst_percentage_mean: CCTE's Neural Acute Assay for Percentage of Spikes in a Burst, Shafer Lab (AID 2284017);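 on AC50: curve fitted for loss of signal so potency reflects decreased burst percentage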
How it was run: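 Rat cortical cultures, DIV 13/15, 37 C. Spikes detected at 8x rms noise (300-5000 Hz band-pass). Burst spikes/total spikes averaged across electrodes per well; % change post- vs pre-treatment (40 min each), loss-of-signal fit vs DMSO.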

[7] = CCTE_Shafer_MEA_acute_burst_percentage_std: CCTE's Neural Acute Assay for Standard Deviation of Burst Percentage, Shafer Lab (AID 2284018);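 further: fitted in the negative direction so actives lower burst percentage SD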
How it was run: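 Primary rat cortical neurons on 16-electrode MEA wells were recorded 40 min at baseline (DIV 13 or 15), then 40 min after compound (0.03-40 uM), at 37 C. Well value is SD across electrodes of spikes-in-bursts/total spikes; endpoint is percent change, DMSO-referenced.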

[8] = CCTE_Shafer_MEA_acute_per_network_burst_spike_number_mean: CCTE's Neural Acute Assay for Average Number of Spikes in a Network Burst, Shafer Lab (AID 2284019)
How it was run: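 Primary rat cortical neurons on 16-electrode MEA wells, DIV 13 or 15, 37 C; 40-min baseline then 40-min recording with compound (0.03-40 uM). Spikes per network burst (total spikes/number of bursts) expressed as percent change from baseline, DMSO reference.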

[9] = CCTE_Shafer_MEA_acute_per_network_burst_spike_number_std: CCTE's Neural Acute Assay for Standard Deviation of Number of Spikes in a Network Burst, Shafer Lab (AID 2284020);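 further: fitted for decrease in spike-number SD versus DMSO so actives lower it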
How it was run: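 Primary rat cortical neurons on 48-well MEAs (16 electrodes/well) recorded at DIV 13 or 15: 40-min baseline, then 40 min with compound (0.03-40 uM), 37 C. Value is percent change in SD of spikes per network burst, relative to DMSO.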

[10] = CCTE_Shafer_MEA_acute_per_network_burst_electrodes_number_mean: CCTE's Neural Acute Assay for Mean Number of Electrodes in a Network Burst, Shafer Lab (AID 2284021);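 further: curves fitted for decreases only so hits reduce electrodes per burst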
How it was run: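 Primary rat cortical networks, mwMEA, 37 C. 20 min stabilization, 40 min baseline, compound 0.03-40 uM, 40 min re-record. Wells need >=10 active electrodes; percent change per well, negative fitting direction.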

[11] = CCTE_Shafer_MEA_acute_network_burst_percentage: CCTE's Neural Acute Assay for Percentage of Network Bursts, Shafer Lab (AID 2284022);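 further: curves fitted for loss so actives lower network burst percentage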
How it was run: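 Readout is the fraction of spikes falling in network bursts, expressed as per-well percent change from a 40-min pre-exposure baseline. Primary rat cortical neurons on MEA were exposed to 0.03-40 uM compound on DIV 13 or 15 and recorded for 40 min at 37 C.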

[12] = CCTE_Shafer_MEA_acute_synchrony_index: CCTE's Neural Acute Assay for Synchrony, Shafer Lab (AID 2284027);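 further: network synchrony index of spontaneous spiking in primary rat cortical neurons on MEAs; fitted for loss of signal so actives lower synchrony relative to DMSO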
How it was run: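 Spontaneous firing of mature rat cortical networks is captured extracellularly on microelectrode arrays at 37 C, with wells needing ≥10 active electrodes. Each compound (0.03-40 uM) is judged by the change in synchrony index from baseline over 40 min.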

[13] = CCTE_Shafer_MEA_dev_firing_rate_mean: CCTE's Neural Network Formation Assay for Mean Firing Rate, Shafer Lab (AID 2284031);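 further: AUC of well mean spike rate recorded on DIV 5 7 9 and 12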
How it was run: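 Developing rat cortical networks on MEA plates undergo 12-day compound exposure. Firing frequency, averaged across active electrodes, is integrated as area under the curve over four recording days, referenced to DMSO.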

[14] = CCTE_Shafer_MEA_dev_per_burst_spike_percent: CCTE's Neural Network Formation Assay for Percent of Spikes in a Burst, Shafer Lab (AID 2284032)
How it was run: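 Rat primary cortical neurons on 16-electrode MEA wells, dosed from plating day 0 for 12 days with renewal on DIV 5 and 9; spikes-in-bursts percentage averaged over bursting electrodes, collapsed as AUC across days 5, 7, 9, 12; loss direction versus DMSO.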

[15] = target: Estrogen receptor (Homo sapiens) (UniProt P03372); test: CCTE_Deisenroth_AIME_384WELL_LUC_Active: CCTE's 384-well Estrogen Receptor Transactivation Assay with AIME metabolic competence (ERTA luciferase; metabolism positive), Deisenroth Lab (AID 2284030; active means hit-call score of the fitted dose curve at least 0.9, where 1 is the maximum)
How it was run: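 AIME metabolism-positive mode: chemicals 0.002 - 200 uM, 2 h with alginate-bound PB/BNF-induced rat S9 → medium to VM7Luc4E2 ERTA, 24 h → luciferase. Positive fit vs 17beta-estradiol; n=4 typical.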

[16] = CCTE_Deisenroth_AIME_96WELL_CTox_Active: Cytotoxicity Assessment (CTOX) in CCTE's 96-well Estrogen Receptor Transactivation Assay with AIME metabolic competence (metabolism positive), Deisenroth Lab (AID 2284028; active means hit-call score of the fitted dose curve at least 0.9, where 1 is the maximum)
How it was run: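 Chemicals (0.002–200 uM) were first incubated 2 h with alginate-immobilized phenobarbital/beta-naphthoflavone-induced male rat liver S9; conditioned medium then went onto VM7Luc4E2 cells for 24 h, with viability read by protease-substrate fluorescence, fitted bidirectionally.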

Measured: AC50

Estrogen receptor (Homo sapiens), sequence (P03372 whole entry, looked up): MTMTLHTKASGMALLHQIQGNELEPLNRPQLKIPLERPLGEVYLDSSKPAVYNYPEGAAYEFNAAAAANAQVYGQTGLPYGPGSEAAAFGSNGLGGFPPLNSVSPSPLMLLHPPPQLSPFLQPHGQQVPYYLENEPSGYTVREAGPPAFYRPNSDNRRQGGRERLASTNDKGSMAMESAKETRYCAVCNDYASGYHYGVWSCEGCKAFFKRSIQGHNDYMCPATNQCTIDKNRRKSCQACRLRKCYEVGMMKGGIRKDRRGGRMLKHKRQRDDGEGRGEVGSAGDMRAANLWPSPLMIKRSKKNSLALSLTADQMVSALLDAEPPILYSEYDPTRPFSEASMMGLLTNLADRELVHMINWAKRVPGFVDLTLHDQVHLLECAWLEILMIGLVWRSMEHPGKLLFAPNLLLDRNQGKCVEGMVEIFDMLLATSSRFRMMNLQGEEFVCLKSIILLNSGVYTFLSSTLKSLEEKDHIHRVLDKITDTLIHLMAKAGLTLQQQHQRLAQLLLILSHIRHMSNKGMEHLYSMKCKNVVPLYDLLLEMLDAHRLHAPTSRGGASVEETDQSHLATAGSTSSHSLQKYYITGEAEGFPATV

C/C=C/c1ccc(OC)cc1
inactive: [1] | [2] | [3] | [4] | [5] | [6] | [7] | [8] | [9] | [10] | [11] | [12]

O=C1NC(=O)C(c2ccccc2)(c2ccccc2)N1
inactive: [1] | [13] | [14]

O=[Si]=O
inactive: [15]

Cc1cc(Cc2ccc(N)c(C)c2)ccc1N
inactive: [2] | [3] | [7] | [8]
active: [4] 30 µM | [5] 35.7 µM | [6] 30 µM | [9] 20 µM | [10] 29.9 µM | [11] 29.6 µM | [12] 20 µM

O=C1c2c(O)cccc2Cc2cccc(O)c21
inactive: [1]

COC(=O)CCC(=O)OC
inactive: [1] | [15]

CSc1ccc(Oc2ccc(S(N)(=O)=O)cc2CN(C)C)cc1C
active: [4] 36 µM | [6] 31.8 µM | [7] 32.1 µM | [12] 31.3 µM
inactive: [1] | [2] | [3] | [5] | [8] | [9] | [10] | [11] | [15]

O=C1OC(c2ccc(O)cc2)(c2ccc(O)cc2)c2ccccc21
active: [6] 24.6 µM | [9] 20 µM | [11] 31 µM | [12] 28.5 µM
inactive: [1] | [2] | [3] | [4] | [5] | [7] | [8] | [10]

CCCCCCCCCCCCCCCCO
inactive: [15]

CCN(CC)CCOc1ccc(C(=C(Cl)c2ccccc2)c2ccccc2)cc1
active: [2] 2.68 µM | [6] 20 µM | [7] 29.1 µM
inactive: [3] | [4] | [5] | [8] | [9] | [10] | [11] | [12]

Cc1ccc(-c2cc(C(F)(F)F)nn2-c2ccc(S(N)(=O)=O)cc2)cc1
inactive: [1] | [3] | [4] | [7] | [8] | [9] | [10] | [11] | [12]
active: [2] 6.46 µM | [5] 5 µM | [6] 20 µM

CC(C)(C)c1ccccc1
inactive: [1]

S=c1[nH]c2ccccc2s1
inactive: [1] | [16]

O=C(O)CC(O)(CC(=O)O)C(=O)O
inactive: [15]

CC(C)c1cccc(C(C)C)c1
inactive: [15]

O=C(O)c1[nH]n(-c2ccc(S(=O)(=O)O)cc2)c(=O)c1N=Nc1ccc(S(=O)(=O)O)cc1
inactive: [15]

CC1(C)C(=O)NC(=O)N1CO
inactive: [15]

CCCCC(CC)COP(=O)(OCC(CC)CCCC)OCC(CC)CCCC (configuration not stated)
inactive: [2] | [3] | [4] | [5] | [6] | [7] | [8] | [9] | [10] | [11] | [12]

C=CCCCCCCCCCCCC
inactive: [1]

CC(C)NCC(O)c1ccc(O)c(O)c1 (configuration not stated)
inactive: [1] | [2] | [3] | [4] | [5] | [6] | [7] | [8] | [9] | [10] | [11] | [12]

CN(C)C(=O)NC1(c2ccccc2)CCN(CC[C@@]2(c3ccc(F)c(F)c3)CN(C(=O)c3ccccc3)CCO2)CC1
active: [2] 4.34 µM | [11] 5 µM
inactive: [1] | [3] | [4] | [5] | [6] | [7] | [8] | [9] | [10] | [12]
